# Source: PubChem BioAssay
# A selection: hits, their analogues and other compounds. The true share with any hit is near 8.7%.
# Vaccinia Venus = inhibitors of vaccinia virus (Venus reporter); hit rate 0.46% among 330,000; Vaccinia virus Venus reporter expression, fluorescence; Potency, µM (titrated, usually from 36.5 µM), for inactives: at the highest dose activity change, negative = inhibition, hits mostly inhibitors; AID 720580; calls by dose curve; tested in A549 cells; also: nearly all actives have a fitted effect of over 30% in size
# VACV mCherry inh = vaccinia inhibition (mCherry reporter); hit rate 0.63% among 310,000; Vaccinia virus mCherry reporter infection, fluorescence; Potency, µM (doses to about 36.5 µM), without a hit: at the top dose activity change, negative = inhibition, most hits filed as inhibitors; calls by dose curve; tested in A549 cells; also: nearly all actives have a fitted effect of over 35% in size
# Pf growth 96h = P. falciparum growth inhibition at 96 hours; P. falciparum luciferase reporter growth, 96 h; Potency, µM (titrated, usually from 28.7 µM), without a hit: at the top dose activity change, negative = inhibition, actives largely listed as inhibitors; hit rate 6.9% among 320,000; AID 504834
#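 Infected RBCs, 2% Hct / 0.05% parasitemia final; luciferase-reporter P. falciparum; cpd 96 h, 37 C, 5% CO2; luciferase detection reagent; luminescence.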
# Pf growth 48h = P. falciparum growth inhibition at 48 hours (one generation) | P. falciparum luciferase growth in erythrocytes, 48 h | Potency, µM (top dose mostly 28.7 µM), without a hit: top-dose activity change, negative = inhibition, most hits filed as inhibitors | hit rate 5.9% among 310,000
#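 Cell-based growth assay: transgenic P. falciparum expressing firefly luciferase, cultured in red cells within RPMI 1640 containing 0.5% w/v Albumax, 24 mM bicarbonate and gentamycin. A drop in luciferase activity indicates inhibition.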
# AMA1 RON2 block = AMA1-RON2 (P. falciparum) interaction inhibition; AlphaScreen AMA1-biotinylated RON2 peptide binding; Potency, µM (highest dose often 58.2 µM), without a hit: top-dose activity change, negative = inhibition, most hits filed as inhibitors; hit rate 0.2% among 360,000;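 also: 0% = vehicle wells and -100% = peptide control; nearly all actives have a fitted effect of over 45% in size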
#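 AMA1 (3D7) with his tag at 25 nM final met compounds first, then biotinylated RON2 peptide at 25 nM; detection used donor plus acceptor beads, 10 µg/mL apiece, read by AlphaScreen after 30 min at room temperature.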
# Active calls of the source: *; i = inactive; u = inconclusive; x = not tested or not shown; ! = a repeat was not active; [ ] = another dose, or the depositor's remark. Unless noted, calls follow the shape of the dose curve; as a rule, active = well fitted curve in the direction sought with a large enough effect; inconclusive = small, poorly fitted or top-dose-only effect, or another doubt; inactive = no such curve, though single readings can be large; an effect the other way counts as inactive or inconclusive. Unless noted, % is scaled to controls: 0 for no effect and ±100 for the full control effect; potency is read from the fitted curve at half-maximal effect.
SMILES,Vaccinia Venus,VACV mCherry inh,Pf growth 96h,Pf growth 48h,AMA1 RON2 block
COC(=O)CCC(=O)OC1(C)C(=O)C=C2C=C(C3CC3)N(C3CCCC3)C=C2C1=O (stereo not given),-7.0%,i,7.38µM*,u,1.0%
O=C(NNC(=O)C1CC1c1ccccc1)c1ccccc1[N+](=O)[O-] (stereo not given),0.0%,i,11.7µM*,46.5%,46.8%
COc1cc(/C=C/c2ccnc3ccccc23)ccc1N(C)C,13.0%,-22.7%,x,x,x
O=C(Nc1ccc(Br)cc1F)N1CCC(CN2CCCC2)CC1,-6.3%,-13.1%,x,x,x
COc1ccc2c3c1OC1C(O)C=CC4C(C2)[N+](C)(C)CCC341 (stereo not given),x,x,5.5%,2.2%[0.00184 µM],-7.2%
CN1C(=O)/C(=C/C=C2/CCCN2C)N(C)C1=S,-8.0%,-25.6%,1.47µM*,38.0%,u
CCC1CN(CCNC(=O)c2ccc(C#CC(C)(C)O)cc2)Cc2cc(OC)ccc2O1 (stereo not given),-8.2%,-14.6%,x,x,x
CCCc1sc(N/N=C/c2ccccn2)nc1-c1ccc(Br)cc1,-8.5%,u,9.2%,1.65µM*,56.9%
COc1ccc(CCNC(=O)Cn2cc(S(=O)(=O)Cc3ccc(F)cc3)c3ccccc32)cc1OC,-8.5%,-17.7%,x,x,x
CCOC(=O)N1CCN(C(=O)CN2C(=O)NC(C)(c3ccc4ccccc4c3)C2=O)CC1 (stereo not given),x,x,u,11.7µM*,-5.5%
O=C(Nc1c(C(=O)Nc2ccc(F)cc2)oc2ccccc12)c1cc2ccccc2o1,-9.0%,-13.4%,x,x,x
COc1ccc(Cl)cc1NC(=O)c1cc(S(=O)(=O)N2CCc3ccccc32)cn1C,-8.4%,-8.3%,x,x,x
CN1CCN(c2ccc(Cl)cc2NC(=O)c2nn(-c3ccccc3)c(=O)c3ccccc23)CC1,-4.7%,-11.1%,14.7µM*,-18.2%,u
Cc1ccc(C)c(NC(=O)Cn2c(=O)n(CC3CCCO3)c(=O)c3ccccc32)c1 (stereo not given),-4.9%,-6.4%,x,x,x
Cc1cccc(OC2(c3ccccc3)OC(=O)c3ccccc32)c1C (stereo not given),-11.9%,-19.9%,9.28µM*,u,-5.3%
Cc1ccc(CN2CCCn3nc(C(=O)NCCc4cccc(C)c4)cc3C2=O)cc1,-15.8%,-8.7%,x,x,x
COc1ccc(/C=C/C(=O)c2ccc([N+](=O)[O-])o2)cc1OC,u,u,u,11.7µM*,-5.5%
Cc1cccc(CNC(=O)C(=O)Nc2ccccc2C)c1,-8.0%,0.6%,x,x,x
CCCCCn1c(=S)[nH]c2ncccc2c1=O,-2.1%,-14.5%,9.28µM*,2.4%,43.0%
O=C(c1cccc2ccccc12)N1CCN(c2ccc([N+](=O)[O-])c(NCc3ccco3)c2)CC1,-15.2%,-17.5%,85.5%,u,9.9%
Cc1ccc(-c2nn(-c3ccccc3)cc2C(=O)O)o1,x,x,53.2%,28.5%,x
c1ccc(N2N=C(c3cccs3)CC2c2ccco2)cc1 (stereo not given),-15.4%,x,u,22.0%,169.8%
O=C(NCCc1csc(-c2cccnc2)n1)c1cccc(C(F)(F)F)c1,-2.4%,-15.3%,x,x,x
COC(=O)c1ccccc1C(=O)c1cccc2ccccc12,-12.7%,-9.2%,0.0%,0.0%,16.6%
COc1cccc(C(=O)Nc2c3c(nn2-c2ccc(Cl)cc2)CS(=O)(=O)C3)c1,0.2%,0.6%,x,x,x
SMILES,Vaccinia Venus,VACV mCherry inh,Pf growth 96h,Pf growth 48h,AMA1 RON2 block
COc1ccc(C(=O)N(Cc2cc(OC)c(OC)c(OC)c2)C2CCS(=O)(=O)C2)cc1Cl (stereo not given),-2.2%,-5.1%,x,x,x
CCN(CC)c1c2c(c(C#N)c3nc4ccccc4n13)CCC2,x,x,u,u,29.0%
Cc1ccc(NC(=O)CN2C(=O)CSc3ccc(S(=O)(=O)N(C)C)cc32)cc1C,0.7%,-9.1%,x,x,x
CCCC1c2ccc(C)n2CCN1C(=O)Nc1ccccc1Cl (stereo not given),-0.6%,x,2.62µM*,u,-3.5%
COC(=O)C1=C(c2ccc(OC(F)(F)F)cc2)C[C@@H]2CC[C@H]1N2C(=O)NCc1cccc2ccccc12,u,u,1.85µM*,1.65µM*,0.0%
COc1ccc(C(CCN2CCCC(C)C2)c2c(OC)cc(OC)c3c2OC(=O)CC3c2cc(OC)c(OC)c(OC)c2)cc1 (stereo not given),-6.3%,11.6%,10.4µM*,11.7µM*,-10.1%
CCN1CCN(c2ccc(S(=O)(=O)N3CCCCC3)cc2NC(=O)COc2ccccc2)CC1,-19.6%,-9.1%,u,11.7µM*,-5.4%
COCCCn1c(=S)[nH]c2ncccc2c1=O,x,x,u,12.5%,0.1%
COc1cccc(-c2ncc3ccccc3c2COC(=O)c2cccc(Br)c2)c1,-18.0%,-15.4%,4.65µM*,u,-5.4%
Cc1cc(C(=O)COc2cccc3cccnc23)c(C)n1C,-22.7%,-27.7%,3.29µM*,11.7µM*,21.7%
COC(=O)C1=C(c2ccc3ccccc3c2)C[C@@H]2CC[C@H]1N2C(=O)NCc1ccc(C(F)(F)F)cc1,u,-22.3%,u,8.28µM*,-4.5%
Cc1ccc(Cl)cc1NC(=O)CN(C)S(=O)(=O)c1ccc2c(c1)n(C)c(=O)c(=O)n2C,0.5%,-14.2%,x,x,x
Cc1ccc(O)c(NC(=O)c2onc(C)c2Cl)c1,x,x,-8.4%,11.7µM*,-17.7%
O=C(c1ccc(Cl)cc1)C1CCCN(Cc2ccc3nonc3c2)C1 (stereo not given),x,x,10.4µM*,-0.4%,2.7%
O=C(c1ccccc1)N1N=C(c2ccccc2O)CC1c1ccccc1 (stereo not given),-8.2%,-16.1%,u,5.86µM*,-0.5%
Cc1ccc(S(=O)(=O)c2nnn3c2nc(NC(C)C)c2sccc23)cc1,-25.6%,u,x,x,x
O=C(NCCO)C(c1ccccc1)c1ccccc1,x,x,u,10.5%,5.0%
Cc1sc(NC(=O)c2ccccc2)c(C#N)c1-c1ccccc1,-14.2%,-21.5%,4.15µM*,103.7%,-4.0%
CCC1c2ccc(C)n2CCN1C(=O)Nc1ccccc1C(=O)OC (stereo not given),-8.5%,x,145.8%,5.22µM*,24.1%
CCOC(=O)c1ccc(NC(=O)CSc2nnc(Cc3cccs3)n2C)cc1,-6.5%,-8.8%[1.46 µM],8.28µM*,u,7.5%
CC(CC(=O)N1CCN(c2ccccc2)CC1)S(=O)(=O)c1ccc2c(c1)NC(=O)CO2 (stereo not given),-14.6%,-21.6%,5.86µM*,-4.6%,2.0%
O=C1OC(c2ccccc2)(c2ccccc2)c2ccccc21,-12.2%,i,x,x,20.9%
CCOc1nc(NCCO)nc(NCCC2=CCCCC2)n1,-7.3%,-19.4%,8.28µM*,u,-10.5%
O=C(COc1ccccc1C(=O)Nc1ccccc1)Nc1ccc(Br)cc1,-23.5%,-23.2%,x,x,x
CCOc1ccccc1NC(=O)Cn1c(=O)oc2cc(S(=O)(=O)NCc3ccccc3)ccc21,-24.7%,-18.5%,x,x,x
Cc1cccc(Nc2nnc(SC/C(O)=C(\C#N)c3nc4ccccc4[nH]3)s2)c1C,-6.1%,-2.3%,11.7µM*,u,97.4%
N#C/C(=C\C1CC=CCC1)c1nc2ccccc2[nH]1 (stereo not given),x,x,x,8.28µM*,63.2%
COc1cc2c(NC3CCN(C)CC3)nc(N3CCCCC3)nc2cc1OCCOCCN1CCCC1,10µM*,u,x,x,x
O=C(C1CCN(S(=O)(=O)c2cccs2)CC1)N1CCN(c2ccccc2F)CC1,-8.6%,-9.7%,x,x,x
